Results on twelve compounds are retold here after PubChem BioAssay (EPA / NIEHS).

Experiment [1] is described as follows: ATG_TCF_b_cat_CIS: Attagene CIS-FACTORIAL HepG2 Assay for human T-Cell-Factor with beta-catenin (TCF/b-cat) (AID 2282965). The conditions noted are these: HepG2 TCF/beta-catenin cis-reporter transcription, actives raise or lower the signal. Summed up:
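Using capillary electrophoresis as the read-out, labelled reporter cDNA fragments from transiently transfected HepG2 were sized and quantified. Exposure lasted 24 hours; activity in either direction was referenced to DMSO.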

Experiment [2] is described as follows: ATG_TAL_CIS: Attagene CIS-FACTORIAL HepG2 Assay for human TAL Basal Promoter (AID 2282966).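 Note: background control endpoint measuring basal TAL promoter reporter mRNA not a specific factor.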 As to conditions: HepG2 Attagene cis-factorial TAL promoter reporter; actives raise or lower the signal. Summed up: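 After 24 hours of chemical exposure, transfected HepG2 cells yielded RNA that was converted to 6-FAM-labelled, HpaI-digested reporter fragments for capillary electrophoresis. Values derive from bidirectional fitting against DMSO controls.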

The nature of experiment [3]: ATG_TGFb_CIS: Attagene CIS-FACTORIAL HepG2 Assay for human Transforming Growth Factor (TGF) (AID 2282967). The conditions noted are these: HepG2 Attagene CIS TGFb reporter, mRNA transcription; actives raise or lower the signal. Summed up:
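HepG2 cells transiently transfected with cis-promoter-driven multiple reporter units measure endogenous TF activity; reporter mRNA quantified at 24 h by RT-PCR, FAM labeling, HpaI digestion and capillary electrophoresis. Bidirectional fit vs DMSO.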

In experiment [4] the target is Nuclear receptor subfamily 1 group I member 3 (Homo sapiens) (UniProt Q14994). Put plainly: ATG_CAR_TRANS: Attagene TRANS-FACTORIAL HepG2 Assay for human Constitutive Androstane Receptor (CAR) (AID 2282969; active = hit-call score of the fitted dose curve at least 0.9, where 1 is the maximum;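 note: activators raise reporter mRNA above DMSO so AC50 marks induction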). As to conditions: HepG2 Attagene TRANS-FACTORIAL CAR reporter. In outline: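 Steps: transient transfection of HepG2 with multiple GAL4-UAS reporter units; 24 h compound incubation; RNA isolation, RT-PCR, 6-FAM primer extension, HpaI digest; capillary electrophoresis. Gain-of-signal relative to DMSO negative control.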

Experiment [5] deals with Estrogen receptor (Homo sapiens) (UniProt P03372). As to the kind of experiment: ATG_ERa_TRANS: Attagene TRANS-FACTORIAL HepG2 Assay for human Estrogen Receptor alpha (ERa) (AID 2282970; active = hit-call score of the fitted dose curve at least 0.9, where 1 is the maximum). The conditions noted are these: HepG2 Attagene TRANS ERa GAL4 reporter, mRNA. Summed up:
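Liver-derived HepG2 cells expressing chimeric nuclear receptor-Gal4 proteins from transient transfection were exposed for 24 hours. Gain of reporter mRNA signal versus DMSO, read by capillary electrophoresis of FAM-labelled PCR products, was recorded.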

Experiment [6] deals with Steroid hormone receptor ERR1 (Homo sapiens) (UniProt P11474). As to the kind of experiment: ATG_ERRa_TRANS: Attagene TRANS-FACTORIAL HepG2 Assay for human Estrogen-Related Receptor alpha (ERRa) (AID 2282971; active = hit-call score of the fitted dose curve at least 0.9, where 1 is the maximum). The conditions noted are these: HepG2 Attagene TRANS reporter, ERRa transactivation. In outline: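 Reporter transcript induction was quantified by RT-PCR and capillary electrophoresis of FAM-labelled, HpaI-cut products after 24 h treatment of HepG2 cells carrying transiently transfected GAL4-UAS reporter units and an exogenous ERRa-Gal4 fusion; activity scored as increase over DMSO.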

Experiment [7] concerns the target X-box-binding protein 1 (Homo sapiens) (UniProt P17861). Put plainly: ATG_Xbp1_CIS: Attagene CIS-FACTORIAL HepG2 Assay for human X-box Binding Protein 1 (XBP1) (AID 2282972). The conditions noted are these: HepG2 XBP1 cis-element reporter, Attagene multiplex; actives raise or lower the signal. In outline:
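Changes in reporter transcript abundance, read by RT-PCR and capillary electrophoresis, reflect endogenous transcription factor activity. Transfected HepG2 cells received compound for 24 hours; DMSO defined baseline for bidirectional analysis.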

The target of experiment [8] is Androgen receptor (Homo sapiens) (UniProt P10275). Put plainly: ATG_AR_TRANS: Attagene TRANS-FACTORIAL HepG2 Assay for human Androgen Receptor (AR) (AID 2282973; active = hit-call score of the fitted dose curve at least 0.9, where 1 is the maximum). As to conditions: HepG2 Attagene TRANS-FACTORIAL AR reporter transcription. The method, then: ATG_TRANS is a cell-based, multiplexed-readout assay that uses HepG2, a human liver cell line, with measurements taken at 24 hours after chemical dosing in a 24-well plate.ATG_AR_TRANS is one of 30 assay component(s) measured or calculated from the ATG_TRANS assay. It is designed to make measurements of mRNA induction, a form of inducible reporter, as detected with fluorescence intensity signals by Reverse transcription polymerase chain reaction (RT-PCR) and Capillary electrophoresis technology.Data from the assay component ATG_AR_TRANS was analyzed into 1 assay endpoint. This assay endpoint, ATG_AR_TRANS, was analyzed in the positive analysis fitting direction relative to DMSO as the negative control and baseline of activity. Using a type of inducible reporter, measures of mRNA for gain-of-signal activity can be used to understand the reporter gene at the transcription factor-level as they relate to the gene AR. Furthermore, this assay endpoint can be referred to as a primary readout, because this assay has produced multiple assay endpoints where this one serves a reporter gene function. To generalize the intended target to other relatable targets, this assay endpoint is annotated to the nuclear receptor intended target family, where the subfamily is steroidal.
Human liver HepG2 cells are transiently transfected with multiple reporter transcription units (MRTUs) in 6-well plates using FuGene 6 reagent (Roche; 3 ml FuGene/1 mg DNA). The MRTU constructs are regulated by a cis-regulating element (promoter). […] A major difference between the CIS and TRANS system is that in CIS activities of endogenous TFs are measured, whereas the TRANS assay evaluates changes in activities of exogenous, chimeric NR-Gal4 proteins. […] At the end of 24 hour incubation, total RNA was isolated using TriZol reagent (Invitrogen). The isolated RNA is then reverse-transcribed using oligo(dT) primer and Mo-MLV reverse transcriptase (Invitrogen) with DNAse I (Ambion) treatment for 30 min. The one-tenth of the produced cDNA was amplified by PCR using Taq DNA polymerase (Invitrogen) and two reporter sequence-specific primers. The PCR products were fluorescently labeled by primer extension with 6-arboxyfluorescein (6-FAM) 5'-labeled reporter sequence-specific primer (2 min at 95 C, 20 s at 68 C and 10 min at 72 C) and these products were digested with 5U of HpaI (New England Biolabs) for 2h at 37 C. The fragments were purified using Qiaquick PCR columns (Qiagen), analyzed on an ABI 3130xL genetic analyzer (Applied Biosystems) with peak positions identified by using a set of X-rhodamine (ROX)-labeled MapMarker1000 molecular weight standards (BioVentures). The raw capillary electrophoresis data was processed using Attagraph software (Attagene).

Experiment [9] can be described thus: ATG_M_19_TRANS: Attagene TRANS-FACTORIAL HepG2 Assay for M19 Transcription Factor (Internal Marker) (AID 2282974; active = hit-call score of the fitted dose curve at least 0.9, where 1 is the maximum). The conditions noted are these: HepG2 Attagene TRANS-FACTORIAL M19 internal marker reporter. Summed up: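 After transfection of HepG2 with GAL4-UAS-driven reporter constructs, cells are dosed for 24 h. Total RNA is reverse-transcribed, reporter sequences PCR-amplified and labelled, then HpaI-digested and sized by capillary electrophoresis.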

Experiment [10] in a line: ATG_VDRE_CIS: Attagene CIS-FACTORIAL HepG2 Assay for human Vitamin D Receptor Element (VDRE) (AID 2282968). The conditions noted are these: HepG2 VDRE cis-reporter transcription, actives raise or lower the signal. In outline:
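Transfected HepG2 reporter cells, chemical treatment 24 h. RNA isolated, cDNA amplified with reporter-specific primers, products analysed by capillary electrophoresis. Endpoint fitted in both directions versus DMSO.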

Inconclusive results are not listed. Some compounds were tested as several samples or in several runs, with calls that do not always agree. Calls of active or inactive are those of the source. Rule for the calls, unless noted: active = hit-call score of the fitted dose curve at least 0.9, where 1 is the maximum; inactive = score below 0.9.

Chain of Nuclear receptor subfamily 1 group I member 3 (Homo sapiens) (Q14994 whole entry, looked up, the tested form may be a part): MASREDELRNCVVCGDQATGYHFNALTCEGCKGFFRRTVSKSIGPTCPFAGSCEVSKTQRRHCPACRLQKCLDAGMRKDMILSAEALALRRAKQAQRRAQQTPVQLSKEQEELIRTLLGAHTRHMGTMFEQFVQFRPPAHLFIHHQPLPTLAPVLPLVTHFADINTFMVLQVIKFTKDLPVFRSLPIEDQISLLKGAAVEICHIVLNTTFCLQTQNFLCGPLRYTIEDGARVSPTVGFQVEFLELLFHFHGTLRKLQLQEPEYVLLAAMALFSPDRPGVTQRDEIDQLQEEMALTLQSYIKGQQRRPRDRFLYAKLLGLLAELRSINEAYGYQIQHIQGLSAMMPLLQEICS
Chain of Estrogen receptor (Homo sapiens) (P03372 whole entry, looked up, the tested form may be a part): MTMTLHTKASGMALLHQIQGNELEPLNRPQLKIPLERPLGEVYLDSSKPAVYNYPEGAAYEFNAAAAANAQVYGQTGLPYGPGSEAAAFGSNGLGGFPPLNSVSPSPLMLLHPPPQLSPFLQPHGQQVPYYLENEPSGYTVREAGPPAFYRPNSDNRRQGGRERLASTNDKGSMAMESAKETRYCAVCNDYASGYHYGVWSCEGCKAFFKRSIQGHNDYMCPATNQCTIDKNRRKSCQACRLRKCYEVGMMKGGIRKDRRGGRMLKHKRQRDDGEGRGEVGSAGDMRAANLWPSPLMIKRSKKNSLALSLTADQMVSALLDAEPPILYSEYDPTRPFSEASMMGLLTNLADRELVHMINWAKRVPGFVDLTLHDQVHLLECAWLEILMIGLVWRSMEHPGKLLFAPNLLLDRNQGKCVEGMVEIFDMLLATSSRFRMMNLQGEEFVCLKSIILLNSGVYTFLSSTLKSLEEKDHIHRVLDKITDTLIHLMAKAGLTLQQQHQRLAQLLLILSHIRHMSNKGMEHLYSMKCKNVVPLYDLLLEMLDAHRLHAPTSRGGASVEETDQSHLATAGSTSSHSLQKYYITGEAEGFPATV
Chain of X-box-binding protein 1 (Homo sapiens) (P17861 whole entry, looked up): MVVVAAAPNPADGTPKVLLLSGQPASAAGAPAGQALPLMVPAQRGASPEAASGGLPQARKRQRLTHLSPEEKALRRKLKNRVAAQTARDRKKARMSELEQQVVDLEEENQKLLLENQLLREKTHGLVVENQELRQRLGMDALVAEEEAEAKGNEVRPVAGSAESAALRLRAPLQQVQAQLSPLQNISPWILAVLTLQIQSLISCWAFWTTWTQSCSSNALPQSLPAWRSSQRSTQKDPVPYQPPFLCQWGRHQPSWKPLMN
Chain of Steroid hormone receptor ERR1 (Homo sapiens) (P11474 whole entry, looked up, the tested form may be a part): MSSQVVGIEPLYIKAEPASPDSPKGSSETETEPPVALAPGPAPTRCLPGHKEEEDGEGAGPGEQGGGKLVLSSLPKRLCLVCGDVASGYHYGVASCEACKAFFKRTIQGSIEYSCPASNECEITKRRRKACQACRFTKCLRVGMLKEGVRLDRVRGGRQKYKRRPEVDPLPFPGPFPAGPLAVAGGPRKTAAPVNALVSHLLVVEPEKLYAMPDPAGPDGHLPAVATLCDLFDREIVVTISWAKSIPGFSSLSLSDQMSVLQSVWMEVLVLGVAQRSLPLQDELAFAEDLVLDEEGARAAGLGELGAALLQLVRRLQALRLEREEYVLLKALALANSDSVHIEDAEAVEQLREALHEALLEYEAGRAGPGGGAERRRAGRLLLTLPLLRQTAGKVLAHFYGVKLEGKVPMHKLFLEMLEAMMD
Chain of Androgen receptor (Homo sapiens) (P10275 whole entry, looked up): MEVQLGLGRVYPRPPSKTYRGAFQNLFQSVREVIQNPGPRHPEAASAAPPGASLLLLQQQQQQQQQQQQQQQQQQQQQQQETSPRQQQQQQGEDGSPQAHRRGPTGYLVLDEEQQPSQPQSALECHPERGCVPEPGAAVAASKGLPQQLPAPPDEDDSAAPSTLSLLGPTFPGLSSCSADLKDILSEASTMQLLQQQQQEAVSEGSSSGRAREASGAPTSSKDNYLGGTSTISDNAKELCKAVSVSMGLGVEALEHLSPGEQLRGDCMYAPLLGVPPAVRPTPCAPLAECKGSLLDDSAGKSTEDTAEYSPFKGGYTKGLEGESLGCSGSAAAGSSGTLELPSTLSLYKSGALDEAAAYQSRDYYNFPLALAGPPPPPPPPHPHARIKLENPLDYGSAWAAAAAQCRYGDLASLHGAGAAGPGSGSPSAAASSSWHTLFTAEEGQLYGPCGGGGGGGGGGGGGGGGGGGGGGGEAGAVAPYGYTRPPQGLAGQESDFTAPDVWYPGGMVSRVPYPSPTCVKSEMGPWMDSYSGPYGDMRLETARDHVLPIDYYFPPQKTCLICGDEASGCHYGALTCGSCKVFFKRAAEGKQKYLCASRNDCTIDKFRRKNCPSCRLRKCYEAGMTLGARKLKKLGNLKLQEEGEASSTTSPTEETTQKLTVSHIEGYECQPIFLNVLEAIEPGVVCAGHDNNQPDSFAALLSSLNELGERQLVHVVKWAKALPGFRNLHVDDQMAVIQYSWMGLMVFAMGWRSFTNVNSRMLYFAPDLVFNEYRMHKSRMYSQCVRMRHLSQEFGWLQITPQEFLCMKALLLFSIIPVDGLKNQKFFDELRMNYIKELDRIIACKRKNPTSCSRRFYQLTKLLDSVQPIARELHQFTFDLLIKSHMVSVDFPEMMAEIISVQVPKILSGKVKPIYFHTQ

In the case of `COC(=O)c1ccccc1CS(=O)(=O)NC(=O)Nc1nc(OC)cc(OC)n1`, the result in [1], in experiment [2], in [3], in [4], in experiment [5] and in experiment [6] was inactive. For the same compound, the compound was classed as inactive in experiment [7].
For `O=[N+]([O-])/N=C1\NCCN1Cc1ccc(Cl)nc1`, the compound was classed as inactive in experiment [1], in experiment [2], in [3], in [4], in [5] and in experiment [6]. For the same compound, the outcome in experiment [7] and in experiment [8] was inactive.
For the compound `COc1nn(CSP(=S)(OC)OC)c(=O)s1`, the outcome in experiment [1], in experiment [2], in [3], in experiment [4], in [5] and in experiment [7] was inactive.
Turning to `O=S(=O)(O)C(F)(F)C(F)(F)C(F)(F)C(F)(F)C(F)(F)C(F)(F)C(F)(F)C(F)(F)F`, the compound was called inactive in experiment [1], in [2], in [3], in [6], in experiment [7] and in [9]. For the same compound, the AC50 is 62.2 µM (active) [middle of 9 runs] in [3] and 100 µM (active) in experiment [9].
Turning to `ClC1C(Cl)C(Cl)C(Cl)C(Cl)C1Cl` (stereo not drawn), the compound was called inactive in [1], in [2], in experiment [3], in experiment [6], in [7] and in experiment [9]. In addition, the AC50 in experiment [2] is 100 µM (active); in experiment [7], 42.6 µM (active).
`O=C(Nc1ccccc1)Nc1cnns1`: the outcome in experiment [1], in [2], in experiment [3], in [4], in [5] and in [6] was inactive. Further, the compound was called inactive in experiment [9]. In experiment [7], the AC50 is 77.6 µM (active).
Regarding `CC(C)OC(=O)Nc1cccc(Cl)c1`, the compound was called inactive in experiment [1], in experiment [2], in experiment [3], in experiment [5], in [6] and in experiment [7]. The AC50 in [10] was 50 µM (active).
In the case of `OCCOc1ccccc1`, the result in experiment [1], in experiment [2], in experiment [3], in [4], in experiment [5] and in experiment [6] was inactive. Besides, the compound was classed as inactive in [7] and in experiment [9].
Regarding `CNC(=O)Oc1ccccc1OC(C)C`, the compound was classed as inactive in experiment [1], in [2], in experiment [3], in experiment [4], in experiment [5] and in experiment [6]. The compound was called inactive in [7] and in [9].
Regarding `CNC(=O)Oc1cccc(N=CN(C)C)c1`, the call in [1], in experiment [2], in experiment [3], in experiment [4] and in [5] was inactive. In experiment [7], the AC50 was 90.4 µM (active).
Regarding `CCC(C)(NC(=O)c1cc(Cl)c(C)c(Cl)c1)C(=O)CCl` (stereo not drawn), the outcome in experiment [1], in [2], in experiment [3], in experiment [4], in experiment [5] and in experiment [6] was inactive. Besides, the result in experiment [7] and in [9] was inactive.
As to `Cc1cc(C)nc(NC(=O)NS(=O)(=O)c2ccccc2C(=O)OC2COC2)n1`, the outcome in experiment [1], in experiment [2], in experiment [3], in experiment [4], in experiment [5] and in experiment [7] was inactive.

By AC50 is commonly meant the concentration at which the activity in the assay is half-maximal.
